Assay results: PubChem BioAssay AID588683 (Broad Institute, 2011)
Entries with a potency or affinity are not part of this list. Activity calls are given as the source filed them. No rule for the calls is given here.

Target: Kelch-like ECH-associated protein 1 (Homo sapiens) + Nuclear factor erythroid 2-related factor 2 (Homo sapiens) (UniProt Q14145+Q16236)
Assay: Keap1-Nrf2 protein-protein interaction inhibitors, dose response, biochemical, fluorescence polarization, cherry-picked samples (AID 588683);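 also: Kelch domain of Keap1 binding a fluorescein-labelled 9mer Nrf2 peptide; more negative means stronger inhibition of peptide binding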
Settings: Keap1/Nrf2 peptide fluorescence polarization, plate reader; series mostly up to 26 µM

Sequence of Kelch-like ECH-associated protein 1 (Homo sapiens) + Nuclear factor erythroid 2-related factor 2 (Homo sapiens) (Q14145 whole entry, looked up, the tested form may be a part): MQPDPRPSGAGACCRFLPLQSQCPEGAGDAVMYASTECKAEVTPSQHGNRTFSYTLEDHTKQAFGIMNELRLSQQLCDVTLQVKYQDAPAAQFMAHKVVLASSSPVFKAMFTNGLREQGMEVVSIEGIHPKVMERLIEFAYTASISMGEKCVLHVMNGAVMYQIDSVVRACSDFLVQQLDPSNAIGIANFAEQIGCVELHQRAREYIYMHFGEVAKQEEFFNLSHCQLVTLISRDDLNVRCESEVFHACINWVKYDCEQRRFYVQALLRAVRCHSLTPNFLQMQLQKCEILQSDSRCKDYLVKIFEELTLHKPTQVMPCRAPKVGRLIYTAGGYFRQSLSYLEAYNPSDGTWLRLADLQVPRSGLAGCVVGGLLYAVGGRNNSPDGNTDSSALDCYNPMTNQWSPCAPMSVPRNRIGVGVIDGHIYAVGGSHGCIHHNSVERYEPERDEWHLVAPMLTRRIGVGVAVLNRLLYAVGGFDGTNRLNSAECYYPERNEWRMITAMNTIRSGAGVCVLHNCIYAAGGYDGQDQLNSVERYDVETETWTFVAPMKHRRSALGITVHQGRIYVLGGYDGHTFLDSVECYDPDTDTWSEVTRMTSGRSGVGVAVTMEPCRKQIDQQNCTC
Sequence of Kelch-like ECH-associated protein 1 (Homo sapiens) + Nuclear factor erythroid 2-related factor 2 (Homo sapiens) (Q16236 whole entry, looked up, the tested form may be a part): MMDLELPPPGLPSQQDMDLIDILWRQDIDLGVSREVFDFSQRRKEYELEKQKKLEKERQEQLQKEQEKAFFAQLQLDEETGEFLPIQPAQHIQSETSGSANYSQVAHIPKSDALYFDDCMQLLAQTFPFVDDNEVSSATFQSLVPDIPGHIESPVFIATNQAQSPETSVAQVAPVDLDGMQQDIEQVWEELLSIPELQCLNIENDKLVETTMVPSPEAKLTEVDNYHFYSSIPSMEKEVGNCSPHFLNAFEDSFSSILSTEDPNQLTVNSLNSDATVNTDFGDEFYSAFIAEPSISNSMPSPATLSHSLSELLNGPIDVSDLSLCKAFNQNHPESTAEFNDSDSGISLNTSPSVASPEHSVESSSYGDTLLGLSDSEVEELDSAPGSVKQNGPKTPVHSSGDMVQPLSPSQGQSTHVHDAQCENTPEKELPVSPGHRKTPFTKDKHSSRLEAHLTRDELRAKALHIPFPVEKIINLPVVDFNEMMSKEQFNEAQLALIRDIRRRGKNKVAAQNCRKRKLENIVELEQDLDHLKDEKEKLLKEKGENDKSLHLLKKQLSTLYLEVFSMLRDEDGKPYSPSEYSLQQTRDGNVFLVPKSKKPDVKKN

outcome, inactive:
CC1(C)CC(=O)C2=C(C1)OC(N)=C(C#N)[C@@H]2c1ccccc1[N+](=O)[O-]
O=c1[nH]c(-[n+]2ccccc2)c(/C=N/NC([S-])=Nc2ccccc2)s1
COc1ccc(C2=CC(c3ccco3)n3ncnc3N2)cc1 (stereo not drawn)
C=CCn1c(O)c(CN2CCOCC2)c(C)c(C#N)c1=O
O=C1/C(=C/C=C/c2ccco2)SC(=S)N1NS(=O)(=O)c1ccccc1
O=C1NC(=O)/C(=C/c2ccccc2Cl)N1
Cc1cccc(NS(=O)(=O)c2ccc(C)c(C(=O)NCC(c3ccccc3)N(C)C)c2)c1 (stereo not drawn)
Clc1ccc(-c2noc(CN3CCOCC3)n2)cc1
O=C(CSc1nc2ccccc2c(=O)n1CCCN1CCOCC1)Nc1ccccc1OC(F)F
Cc1cc(=O)c2c([nH]1)c(C)cc1[nH]c(C)c(C)c12
CCCC(=O)Nc1ccc(C(=O)NCCCn2ccnc2)cc1
CCCCCSc1nnc2c(n1)OC(C)N(C(C)=O)c1ccccc1-2 (stereo not drawn)
CN(C)c1ccc2cc(S(=O)(=O)O)cc(O)c2c1
Cc1cc(C)c2nc3sc(C(=O)N4CCOCC4)c(N)c3cc2c1
O=S(=O)(O)c1ccc(O)c2cc(Nc3ccccc3)ccc12
COc1ccccc1Cn1c(=S)[nH]c2ccccc2c1=O
c1ccc(-n2ncc3c(NCC4CCCO4)ncnc32)cc1 (stereo not drawn)
COc1ccc(NS(=O)(=O)c2ccc(F)c(Cl)c2)cn1
COc1[nH]c(/N=C/c2ccccc2)c(C#N)c1C#N
CCC(CNc1cc(OC)cc2cccnc12)NC1CCCCC1 (stereo not drawn)
COC(=O)c1ccc(OC(=O)CN2C(=O)c3ccccc3C2=O)cc1
CCN(CC)C(=O)C1c2ccccc2Oc2ccccc21
N#CCCN(CCC#N)C(=O)C1c2ccccc2Oc2ccccc21
Cc1[nH]nc2c1C(CC(C)C)C(C#N)=C(N)O2 (stereo not drawn)
CCOC(=O)c1c(C)oc2c1c(C=NCCO)c(O)c1ccccc12
CCCCCC(=O)N1CCCC1
COc1ccc(NC(=S)N2CCN(Cc3ccc(C)cc3)CC2)cc1
CCOCCCn1c(=NC(=O)c2cccs2)c(C#N)cc2c(=O)n3cccc(C)c3nc21
CCOc1cccc(C2C(C(=O)c3ccc(C)o3)=C(O)C(=O)N2c2nccs2)c1 (stereo not drawn)
O=C(Nn1cnnc1)c1ccc(Cl)c(Cl)c1
CCCN(CCC)C(=O)C1c2ccccc2Oc2ccccc21
Cc1ccc(OC(C)C(=O)N2CCN(c3ccccn3)CC2)cc1 (stereo not drawn)
O=C(C1=NN(c2ccccc2)C2C(=O)N(c3ccccc3)C(=O)C12)c1ccccc1 (stereo not drawn)
COc1cccc(C2=CC(c3cccs3)n3nnnc3N2)c1 (stereo not drawn)
O=S(=O)(Nc1ncccn1)c1ccc(NC(=S)NCc2cccnc2)cc1
COc1ccc(C=Nc2cccnc2N)cc1
NC(=O)C1CCN(C2=C(Cl)C(=O)c3ccccc3C2=O)CC1
COc1ccc(N=Nc2nc3ccc(Br)cc3n2C)cc1
